Reference: the supplement of paper PMC6555819

What follows are sequences tested on LXRb homodimer (NR concentration 270 nM) (assay: PBM binding z-score (relative to random genomic background probes); higher = stronger binding; sequences stand for … in GC…GCGATTGACAGCGTAGAATGAAGG).
How it was run: (§1)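 Ligand-free nuclear receptor dimers were bound for 1 h to custom Agilent 4×180K protein-binding microarrays. Detection used antibodies against each partner (one per run). Binding z-scores rest on regression-normalized fluorescence, with random background probes as the reference.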
TTACCAAGGAGAAAGGTCGTTGATGCACGCCTTG showed a PBM binding z-score of -0.338. GCTATTAGTTGAAAGGGCATCCGAATGATTCTCG gave a PBM binding z-score of 0.0114. In the case of ATATGTGGGTTAAGGGTCATTCAGGTTGGTTCGC, the PBM binding z-score is reported as 2.59. With TAGCCTAGGTCATGCGGGCCGGTATAGTGTCGGC the PBM binding z-score was -0.202. For ATCTCTAGGTAAAGATAGTTCGGTGAATGCAAAT, the PBM binding z-score was 0.531. For TAGTCTAGGTCAGATCGGGCCAGTATACGCTATA, the PBM binding z-score was 1.4. Sequence AGTCAAAGTTCAGGACGAGGTAACGTCAAGCACG has a PBM binding z-score of -0.0254. Work on TCTGCTAGGTCAACGCTGGTCAGCTAATCTGCTA yielded a PBM binding z-score of -0.356. For TCTTGTAGACCAGCAGGTTAAGAAAGCTGGCCAA, the PBM binding z-score was -0.717. With CCTAGTTGGTTAGGAGGTCACACACCGGATATGA the PBM binding z-score was 0.635. TCTCGGAGGACACGAAGGTCAGAGTTTTCCAGAG gave a PBM binding z-score of -0.785. GCTTACGGGTCAAAGGTTATAGGATGAATAGAAT was tested, and the PBM binding z-score was 0.455. Work on TCTTGTATATCAAAGGTTAAGAAAGCCGAAGCCT yielded a PBM binding z-score of 0.723. In the case of CGTCCAAGGTTAATGCTAGGTCAGTGAAAGCATT, the PBM binding z-score is reported as -0.518. For CGAACTAGGTCATCGACAGGACAGTGAATAGTAA, the PBM binding z-score was -0.0443. Work on CCATACAGGTGAGAAGGTAACTCAGCCTCGATTA yielded a PBM binding z-score of -0.0623. CAAATTAGGTCAAGAGGTCAAAGTCCGCTTCCCG gave a PBM binding z-score of 2.41. Work on TCATATAGGTAATACGGGTGAAAGTCGGCATCTA yielded a PBM binding z-score of 0.196.

Each sequence was assayed on PPARa:RXRa (NR concentration 270 nM, RXRa partner concentration 90 nM) in the same assay as above.
How it was run: as §1
With TCATATAGGTAAACAGGTGAAACTCCGTAAGTTA the PBM binding z-score was 2.64. For TCTAGCAAGCCAGAGGGTCACTCAAGAGGTACGG, the PBM binding z-score was 2. ACAGACCGGTGAGTGAAGGTAACTCAGCTGGACG showed a PBM binding z-score of -0.708. Work on CCGACTGGGGCAAGATTACCATAACGCACAGCCA yielded a PBM binding z-score of -0.0466. GGAACGAGGGCAAAGTCGATAGCATCTGTCGACG gave a PBM binding z-score of 1.74. For ACTATCAGTTGAGACGAGGGCAACCGATAGGTTG, the PBM binding z-score was 0.26. With AATACACGGTCACTAGGCCAGAGTAGGTACGAAT the PBM binding z-score was 0.827. With TCTCGGAGGACACGAGAGGTCAGAGCTCGACATC the PBM binding z-score was 2.99. For ACAGACAGGTGATGAACGTAACTCAGGCTATCAT, the PBM binding z-score was -0.156. Work on ATACCAAGGTGATCGTGAGGTCGTTGTTACTAAC yielded a PBM binding z-score of 1.47. GCTACCAGGCCATTTGGGTCACTCAATGACGGGC gave a PBM binding z-score of 1.57. Sequence TCGAGTCGGTTACCAATGGGGCATTCAGCTTTCT has a PBM binding z-score of 0.0956. Work on TATCGGAGGACACGAAGGTCAGAGCTTTCCAGAG yielded a PBM binding z-score of 1.88. In the case of ATCGAAAGGTCGTTAGGTGAGTATACAGAAAGGC, the PBM binding z-score is reported as 4.25. Sequence AGTCAAAGTTCATCTAGGTAACGTACGATATGCT has a PBM binding z-score of 5.05. For ACAGACAGGTGATTAAGGTAACTCAGGCTATCAT, the PBM binding z-score was 0.176. In the case of AGTCAAAGTTCACTAGGTAACGTATGATTCAGCT, the PBM binding z-score is reported as 4.64. Work on TCTAATAGTTGAAGGGCAACCGACGAGTCCGTTT yielded a PBM binding z-score of 1.14. GCTAGCAGGCCTTTTGGGTCACTCAATGACGGGC showed a PBM binding z-score of 0.992. GCTTACGGGTCAAAGGTTATATCATGAATAGAAT gave a PBM binding z-score of 6.94. With TCTAGTTGCTCACGGAGGTCACACACGACGGGTA the PBM binding z-score was 3.62. CTCGAAAGATCGTGCTCAGGTGAGTATACCAAAC showed a PBM binding z-score of -0.384. For TTACCAAGGAGAAAGGTCGTTGATGCACGCCTTG, the PBM binding z-score was 2.37. For GCTATTAGTTGAAAGGGCATCCGAATGATTCTCG, the PBM binding z-score was 2.22. ATATGTGGGTTAAGGGTCATTCAGGTTGGTTCGC showed a PBM binding z-score of 6.53. TAGCCTAGGTCATGCGGGCCGGTATAGTGTCGGC was tested, and the PBM binding z-score was 3.19. ATCTCTAGGTAAAGATAGTTCGGTGAATGCAAAT gave a PBM binding z-score of 0.121. With TAGTCTAGGTCAGATCGGGCCAGTATACGCTATA the PBM binding z-score was 2.38. Sequence AGTCAAAGTTCAGGACGAGGTAACGTCAAGCACG has a PBM binding z-score of 3.5. For TCTGCTAGGTCAACGCTGGTCAGCTAATCTGCTA, the PBM binding z-score was 3.27. With TCTTGTAGACCAGCAGGTTAAGAAAGCTGGCCAA the PBM binding z-score was 0.558. With CCTAGTTGGTTAGGAGGTCACACACCGGATATGA the PBM binding z-score was 4.02. With TCTCGGAGGACACGAAGGTCAGAGTTTTCCAGAG the PBM binding z-score was 1.81. In the case of GCTTACGGGTCAAAGGTTATAGGATGAATAGAAT, the PBM binding z-score is reported as 6.89. Work on TCTTGTATATCAAAGGTTAAGAAAGCCGAAGCCT yielded a PBM binding z-score of 3.79. In the case of CGTCCAAGGTTAATGCTAGGTCAGTGAAAGCATT, the PBM binding z-score is reported as 2.21. CGAACTAGGTCATCGACAGGACAGTGAATAGTAA showed a PBM binding z-score of 4.87. Sequence CCATACAGGTGAGAAGGTAACTCAGCCTCGATTA has a PBM binding z-score of 1.01. Work on CAAATTAGGTCAAGAGGTCAAAGTCCGCTTCCCG yielded a PBM binding z-score of 6.6. Sequence TCATATAGGTAATACGGGTGAAAGTCGGCATCTA has a PBM binding z-score of 1.79.
